Test results as given in PubChem BioAssay (NCI).
This is part of a sample that, as a whole, favours compounds with a hit. Of some 79,000 tested, about 15% had one in any assay. Calls of active or inactive are those of the source. No stated cut-off is given here; in the data, active means growth inhibition above about 70%; inactive means the rest.

How the values were obtained:
[1] = NCI Yeast Anticancer Drug Screen. Data for the wt1 strain (AID 149);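 further: 0% = growth of vehicle-treated wt1 cultures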; details: S. cerevisiae wt1 strain (SPY 50644) growth inhibition, active compounds read high
Summary of the method: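 Vehicle-normalised growth inhibition; strain wt1; compound exposure.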

[2] = NCI Yeast Anticancer Drug Screen. Data for the rad50EPP+ strain (AID 151);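 further: 0% = growth of vehicle-treated control cultures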; details: S. cerevisiae rad50 mutant strain, active compounds read high
Summary of the method: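 Strain rad50EPP+; compound exposure; % growth inhibition vs vehicle.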

[3] = NCI Yeast Anticancer Drug Screen. Data for the mgt1 strain (AID 153); details: S. cerevisiae mgt1 mutant growth inhibition, active compounds read high
Summary of the method: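 Read-out: yeast growth inhibition vs vehicle control. Strain mgt1, drawn from a panel altered in DNA damage repair or cell cycle control.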

[4] = NCI Yeast Anticancer Drug Screen. Data for the rad50 strain (AID 155);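 further: 0% = growth of vehicle-only cultures of the same strain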; details: S. cerevisiae rad50 strain growth inhibition, active compounds read high
Summary of the method: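 A DNA repair-deficient yeast mutant serves as the test organism; compound-induced growth inhibition is calculated against vehicle-treated cells.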

[5] = NCI Yeast Anticancer Drug Screen. Data for the mec2-1 strain (AID 157); details: S. cerevisiae mec2-1 strain, active compounds read high
Summary of the method: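 Cells of the genetically defined mec2-1 yeast strain are incubated with test compound. Inhibition of growth is calculated against vehicle-treated controls.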

[6] = NCI Yeast Anticancer Drug Screen. Data for the rad14 strain (AID 159);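 further: 0% = growth of vehicle-treated control cultures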; details: S. cerevisiae rad14 strain growth inhibition, active compounds read high
Summary of the method: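 Vehicle-treated cultures served as the baseline for growth inhibition of a DNA repair-mutant yeast strain exposed to each compound.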

[7] = NCI Yeast Anticancer Drug Screen. Data for the sgs1 mgt1 strain (AID 161);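 further: 0% = growth of cultures given vehicle only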; details: S. cerevisiae sgs1 mgt1 strain, active compounds read high
Summary of the method: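 Test agents were incubated with a DNA-repair-mutant yeast strain. Growth was then read and compared against vehicle-treated controls.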

[8] = NCI Yeast Anticancer Drug Screen. Data for the CLN2oe strain (AID 163);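 further: 0% = growth of vehicle-only control cultures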; details: S. cerevisiae CLN2oe strain, active compounds read high
Summary of the method: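 Strain altered in cell-cycle control, incubated with compound; growth compared to solvent-treated controls.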

[9] = NCI Yeast Anticancer Drug Screen. Data for the cln2 rad14 strain (AID 165);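 further: 0% = growth equal to vehicle treated cultures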; details: S. cerevisiae cln2 rad14 strain, active compounds read high
Summary of the method: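 The screen exposed genetically defined yeast (cln2 rad14) to test compounds and scored growth inhibition relative to vehicle-treated controls.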

[10] = NCI Yeast Anticancer Drug Screen. Data for the bub3 strain (AID 167); details: S. cerevisiae bub3 mutant strain, active compounds read high
Summary of the method: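 Inhibition values come from growth of compound-treated mutant yeast normalised to vehicle-treated controls.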

[11] = NCI Yeast Anticancer Drug Screen. Data for the wt2 strain (AID 169);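 further: 0% = growth of vehicle-treated yeast cultures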; details: S. cerevisiae wt2 strain growth inhibition, active compounds read high
Summary of the method: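 Steps: yeast strain treated with compound; growth recorded; inhibition calculated relative to cultures given vehicle alone.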

[12] = NCI Yeast Anticancer Drug Screen. Data for the mlh1 strain (AID 171);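 further: 0% = growth of vehicle-treated control cultures of the same strain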; details: S. cerevisiae mlh1 strain growth inhibition, active compounds read high
Summary of the method: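 Yeast screen: mutant strain plus compound, growth scored against vehicle control wells.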

[13] = NCI Yeast Anticancer Drug Screen. Data for the sgs1 strain (AID 173);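 further: 0% = growth of vehicle-only control cultures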; details: S. cerevisiae sgs1 mutant, active compounds read high
Summary of the method: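 Inhibition of yeast growth served as the measure. The mutant strain was treated with each compound, and growth was normalised to cultures receiving vehicle alone.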

[14] = NCI Yeast Anticancer Drug Screen. Data for the mlh1 rad18 strain (AID 175); details: S. cerevisiae mlh1 rad18 strain growth inhibition, active compounds read high
Summary of the method: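 Compound-treated yeast growth, normalised to vehicle controls. Strain bears defined DNA repair mutations.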

[15] = NCI Yeast Anticancer Drug Screen. Data for the rad18 strain (AID 177); details: S. cerevisiae rad18 mutant growth inhibition, active compounds read high
Summary of the method: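 Inhibition values reflect reduced yeast growth compared with vehicle-treated controls, using a strain engineered with a DNA damage repair defect.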

[16] = at 5.0 µM (retest, dose inferred, filed as 0.5)
[17] = at 50.0 µM (retest, dose inferred, filed as 5.0)

Measured: growth inhibition

CCOC(=O)/C(=C\c1ccc(F)cc1)C(C)=O
inactive: [1]; at 1.2 µM -17% | [1]; at 3.7 µM 4% | [1]; at 11.0 µM 48% | [2]; at 1.2 µM 8% | [2]; at 3.7 µM 30% | [2]; at 11.0 µM 68% | [3]; at 1.2 µM -19% | [3]; at 3.7 µM 6% | [4]; at 1.2 µM -7% | [4]; at 3.7 µM 19% | [4]; [16] 30% | [5]; at 1.2 µM -43% | [5]; at 3.7 µM -3% | [5]; [16] 0% | [6]; at 1.2 µM -11% | [6]; at 3.7 µM -4% | [6]; at 11.0 µM 61% | [7]; [16] 21% | [8]; at 1.2 µM 6% | [8]; at 3.7 µM 4% | [8]; at 11.0 µM 67% | [9]; [16] 9% | [10]; at 1.2 µM 9% | [10]; at 3.7 µM 37% | [10]; [16] 48% | [11]; at 1.2 µM -35% | [11]; at 3.7 µM -17% | [11]; at 11.0 µM 62% | [12]; at 1.2 µM 2% | [12]; at 3.7 µM 42% | [13]; at 1.2 µM -2% | [13]; at 3.7 µM 22% | [14]; [16] 6% | [15]; at 1.2 µM -34% | [15]; at 3.7 µM 14%
active: [1]; at 33.0 µM 93% | [1]; at 100.0 µM 98% | [2]; at 33.0 µM 93% | [2]; at 100.0 µM 98% | [3]; at 11.0 µM 77% | [3]; at 33.0 µM 96% | [3]; at 100.0 µM 99% | [4]; at 11.0 µM 72% | [4]; at 33.0 µM 95% | [4]; [17] 97% | [4]; at 50.0 µM 91.8% | [4]; at 100.0 µM 97% | [5]; at 11.0 µM 74% | [5]; at 33.0 µM 95% | [5]; [17] 98% | [5]; at 50.0 µM 93.8% | [5]; at 100.0 µM 97% | [6]; at 33.0 µM 95% | [6]; at 100.0 µM 97% | [7]; [17] 97% | [7]; at 50.0 µM 93% | [8]; at 33.0 µM 96% | [8]; at 100.0 µM 98% | [9]; [17] 93% | [9]; at 50.0 µM 89% | [10]; at 11.0 µM 91% | [10]; at 33.0 µM 97% | [10]; [17] 97% | [10]; at 50.0 µM 92.1% | [10]; at 100.0 µM 98% | [11]; at 33.0 µM 95% | [11]; at 100.0 µM 98% | [12]; at 11.0 µM 88% | [12]; at 33.0 µM 97% | [12]; at 100.0 µM 97% | [13]; at 11.0 µM 72% | [13]; at 33.0 µM 97% | [13]; at 100.0 µM 98% | [14]; [17] 97% | [14]; at 50.0 µM 91.9% | [15]; at 11.0 µM 77% | [15]; at 33.0 µM 94% | [15]; at 100.0 µM 97%

CC1=NN(C(=O)CC(=O)NC(=O)/C=C\c2ccccc2)C(=O)C1N=Nc1ccc([N+](=O)[O-])cc1 (stereo not drawn)
inactive: [2]; at 1.2 µM 19% | [2]; at 3.7 µM 42% | [2]; at 11.0 µM 62% | [2]; at 33.0 µM 64% | [2]; at 100.0 µM 60% | [3]; at 1.2 µM 1% | [3]; at 3.7 µM 9% | [3]; at 11.0 µM 32% | [3]; at 33.0 µM 51% | [3]; at 100.0 µM 55% | [4]; at 1.2 µM -7% | [4]; at 3.7 µM -10% | [4]; [16] -1% | [4]; at 11.0 µM 38% | [4]; at 50.0 µM 59.1% | [5]; at 1.2 µM 3% | [5]; at 3.7 µM 8% | [5]; [16] -13% | [5]; at 11.0 µM 26% | [5]; at 33.0 µM 49% | [5]; [17] 35% | [5]; at 100.0 µM 43% | [6]; at 1.2 µM 1% | [6]; at 3.7 µM 5% | [6]; at 11.0 µM 21% | [6]; at 33.0 µM 41% | [6]; at 100.0 µM 46% | [7]; [16] -1% | [7]; [17] 54% | [7]; at 50.0 µM 65.3% | [8]; at 1.2 µM 6% | [8]; at 3.7 µM 9% | [8]; at 11.0 µM 20% | [8]; at 33.0 µM 34% | [8]; at 100.0 µM 37% | [10]; at 1.2 µM -1% | [10]; at 3.7 µM 4% | [10]; [16] -4% | [10]; at 11.0 µM 30% | [10]; at 33.0 µM 57% | [10]; [17] 51% | [10]; at 100.0 µM 58% | [12]; at 1.2 µM 0% | [12]; at 3.7 µM 10% | [12]; at 11.0 µM 37% | [12]; at 33.0 µM 68% | [12]; at 100.0 µM 69% | [14]; [16] -3% | [14]; [17] 65% | [15]; at 1.2 µM -8% | [15]; at 3.7 µM 4%
active: [4]; at 33.0 µM 73% | [4]; [17] 87% | [4]; at 100.0 µM 71% | [5]; at 50.0 µM 77.5% | [10]; at 50.0 µM 79.5% | [14]; at 50.0 µM 76.6% | [15]; at 11.0 µM 77% | [15]; at 33.0 µM 83% | [15]; at 100.0 µM 82%
